Records with an inconclusive call do not appear. Entries that show only a call come without a potency. Active and inactive are the calls of the source. Calls come from the whole dose curve; tested in HEK293 reporter line. Peptide text beside a SMILES is read from it.
Experiment: qHTS for Inhibitors of the Functional Ribonucleoprotein Complex (vRNP) of Lassa (LASV) Arenavirus: LASV Primary Screen - GLuc reporter signal (AID 1347082); note: nearly all actives have a fitted effect of over 60% in size
Conditions: LASV minigenome vRNP, Gaussia luciferase reporter; series mostly up to 57.5 µM

| Structure (SMILES) | Potency |
| --- | --- |
| CC(C)(C)C(=O)OCOC(=O)[C@@H]1N2C(=O)[C@@H](NC(=O)[C@H](N)c3ccccc3)[C@H]2SC1(C)C | inactive |
| C/C=C/c1ccc(OC)cc1 | inactive |
| C=CC[N+]1([C@H]2C[C@H]3[C@@H]4CC[C@H]5C[C@H](OC(C)=O)[C@@H](N6CCCCC6)C[C@]5(C)[C@H]4CC[C@]3(C)[C@H]2OC(=O)CC)CCCCC1 | inactive |
| CN(C)CCOC1=Cc2ccccc2Sc2ccc(Cl)cc21 | inactive |
| O=C(O)c1cn(C2CC2)c2cc(Cl)c(F)cc2c1=O | inactive |
| CCN(CC)CCCN(c1ccccc1)C1Cc2ccccc2C1 | inactive |
| O=C(CCN1CCN(CCO)CC1)N1c2ccccc2Sc2ccc(C(F)(F)F)cc21 | inactive |
| NCCc1cnc[nH]1 | inactive |
| c1cc(CN2CCCCC2)cc(OCCCNc2nc3ccccc3s2)c1 | inactive |
| OC(CCCN1CCCCC1)(c1ccccc1)c1ccccc1 | inactive |
| CCOC(=O)CN1CCCC1=O | inactive |
| CC1(C)[C@@H](OC(=O)CCC(=O)O)CC[C@]2(C)[C@H]3C(=O)C=C4[C@@H]5C[C@@](C)(C(=O)O)CC[C@]5(C)CC[C@@]4(C)[C@]3(C)CC[C@@H]12 | inactive |
| CC(C)=CCOc1ccc(/C=C/C(=O)c2ccc(OCC=C(C)C)cc2OCC(=O)O)cc1 | inactive |
| CC(=O)N[C@@H](CO)C(=O)N[C@@H](CC(=O)O)C(=O)N[C@@H](CCCCN)C(=O)N1CCC[C@H]1C(=O)O (Ac-SDKP-OH) | inactive |
| CC(=O)Oc1ccc(C(=C2CCCCC2)c2ccc(OC(C)=O)cc2)cc1 | inactive |
| O=C(O)COC(=O)Cc1ccccc1Nc1c(Cl)cccc1Cl | inactive |
| C[C@]12CC[C@@H]3c4ccc(O)cc4CC[C@H]3[C@@H]1CCC2=O | inactive |
| O=c1[nH]c2cc(C(F)(F)F)c(N3CCOCC3)cc2n(CP(=O)(O)O)c1=O | inactive |
| C1CCN2C[C@@H]3C[C@@H](CN4CCCC[C@@H]34)[C@H]2C1 | inactive |
| CN(C)[C@@H](CCOc1cccc2ccccc12)c1ccccc1 | inactive |

| Structure (SMILES) | Potency |
| --- | --- |
| CCC(C(=O)OCCN1CCOC(c2ccccc2)C1C)c1ccccc1 (stereo not given) | inactive |
| CC(=O)N[C@H]1[C@H]([C@H](O)[C@H](O)CO)OC(C(=O)O)=C[C@@H]1N=C(N)N | inactive |
| NCC1CCC(C(=O)Oc2ccc(CCC(=O)O)cc2)CC1 (stereo not given) | inactive |
| Cc1ncc(COP(=O)(O)O)c(C=O)c1O | inactive |
| CNC(=O)c1cnn(-c2nc(N)c3ncn([C@@H]4O[C@H](CO)[C@@H](O)[C@H]4O)c3n2)c1 | inactive |
| O=c1[nH]c(=O)c2ccccc2o1 | inactive |
| Cc1ccc(=O)n(-c2ccccc2)c1 | inactive |
| CN1CCCN=C1COC(=O)C(O)(c1ccccc1)C1CCCCC1 (stereo not given) | inactive |
| C1CCC(C(CC2CCCCN2)C2CCCCC2)CC1 (stereo not given) | inactive |
| O=C(O)C1CCC1 | inactive |
| CCn1ccnc1CC1COc2ccccc2O1 (stereo not given) | inactive |
| C#C[C@]1(O)CC[C@H]2[C@@H]3CCc4cc(OC)ccc4[C@H]3CC[C@@]21C | inactive |
| CCCCN(CCCC)CC(O)c1cc(Cl)cc2c1-c1ccc(Cl)cc1/C2=C/c1ccc(Cl)cc1 (stereo not given) | inactive |
| COc1ccccc1OC(=O)Oc1ccccc1OC | inactive |
| COCCc1ccc(OCC2CO2)cc1 (stereo not given) | inactive |
| CCCOc1ccc(C(=O)OCCN(CC)CC)cc1N | inactive |
| O=C(O)C(=O)Nc1cccc(-c2nn[nH]n2)c1 | inactive |
| NCCNC(=O)c1ccc(Cl)cn1 | inactive |
| CCCCC1C(=O)N(c2ccccc2)N(c2ccc(O)cc2)C1=O (stereo not given) | inactive |
| Cc1c(C)n(Cc2ccccc2)c2ccc(C(=O)OCCN(C)C)cc12 | inactive |

Experiment: qHTS for Inhibitors of the Functional Ribonucleoprotein Complex (vRNP) of Lassa (LASV) Arenavirus: Viability assay - alamar blue signal for LASV Primary Screen (AID 1347083); note: nearly all actives have a fitted effect of over 80% in size
Conditions: cell viability, alamar blue fluorescence (LASV minigenome counter-screen); series mostly up to 57.5 µM

| Structure (SMILES) | Potency |
| --- | --- |
| CC(C)(C)C(=O)OCOC(=O)[C@@H]1N2C(=O)[C@@H](NC(=O)[C@H](N)c3ccccc3)[C@H]2SC1(C)C | inactive |
| C/C=C/c1ccc(OC)cc1 | inactive |
| C=CC[N+]1([C@H]2C[C@H]3[C@@H]4CC[C@H]5C[C@H](OC(C)=O)[C@@H](N6CCCCC6)C[C@]5(C)[C@H]4CC[C@]3(C)[C@H]2OC(=O)CC)CCCCC1 | inactive |
| CN(C)CCOC1=Cc2ccccc2Sc2ccc(Cl)cc21 | inactive |
| O=C(O)c1cn(C2CC2)c2cc(Cl)c(F)cc2c1=O | inactive |
| CCN(CC)CCCN(c1ccccc1)C1Cc2ccccc2C1 | inactive |
| O=C(CCN1CCN(CCO)CC1)N1c2ccccc2Sc2ccc(C(F)(F)F)cc21 | inactive |
| NCCc1cnc[nH]1 | inactive |
| c1cc(CN2CCCCC2)cc(OCCCNc2nc3ccccc3s2)c1 | inactive |
| OC(CCCN1CCCCC1)(c1ccccc1)c1ccccc1 | inactive |
| CCOC(=O)CN1CCCC1=O | inactive |
| CC1(C)[C@@H](OC(=O)CCC(=O)O)CC[C@]2(C)[C@H]3C(=O)C=C4[C@@H]5C[C@@](C)(C(=O)O)CC[C@]5(C)CC[C@@]4(C)[C@]3(C)CC[C@@H]12 | inactive |
| CC(C)=CCOc1ccc(/C=C/C(=O)c2ccc(OCC=C(C)C)cc2OCC(=O)O)cc1 | inactive |
| CC(=O)N[C@@H](CO)C(=O)N[C@@H](CC(=O)O)C(=O)N[C@@H](CCCCN)C(=O)N1CCC[C@H]1C(=O)O (Ac-SDKP-OH) | inactive |
| CC(=O)Oc1ccc(C(=C2CCCCC2)c2ccc(OC(C)=O)cc2)cc1 | inactive |
| O=C(O)COC(=O)Cc1ccccc1Nc1c(Cl)cccc1Cl | inactive |
| C[C@]12CC[C@@H]3c4ccc(O)cc4CC[C@H]3[C@@H]1CCC2=O | inactive |
| O=c1[nH]c2cc(C(F)(F)F)c(N3CCOCC3)cc2n(CP(=O)(O)O)c1=O | inactive |
| C1CCN2C[C@@H]3C[C@@H](CN4CCCC[C@@H]34)[C@H]2C1 | inactive |
| CN(C)[C@@H](CCOc1cccc2ccccc12)c1ccccc1 | inactive |

| Structure (SMILES) | Potency |
| --- | --- |
| CCC(C(=O)OCCN1CCOC(c2ccccc2)C1C)c1ccccc1 (stereo not given) | inactive |
| CC(=O)N[C@H]1[C@H]([C@H](O)[C@H](O)CO)OC(C(=O)O)=C[C@@H]1N=C(N)N | inactive |
| NCC1CCC(C(=O)Oc2ccc(CCC(=O)O)cc2)CC1 (stereo not given) | inactive |
| Cc1ncc(COP(=O)(O)O)c(C=O)c1O | inactive |
| CNC(=O)c1cnn(-c2nc(N)c3ncn([C@@H]4O[C@H](CO)[C@@H](O)[C@H]4O)c3n2)c1 | inactive |
| O=c1[nH]c(=O)c2ccccc2o1 | inactive |
| Cc1ccc(=O)n(-c2ccccc2)c1 | inactive |
| CN1CCCN=C1COC(=O)C(O)(c1ccccc1)C1CCCCC1 (stereo not given) | inactive |
| C1CCC(C(CC2CCCCN2)C2CCCCC2)CC1 (stereo not given) | inactive |
| O=C(O)C1CCC1 | inactive |
| CCn1ccnc1CC1COc2ccccc2O1 (stereo not given) | inactive |
| C#C[C@]1(O)CC[C@H]2[C@@H]3CCc4cc(OC)ccc4[C@H]3CC[C@@]21C | inactive |
| CCCCN(CCCC)CC(O)c1cc(Cl)cc2c1-c1ccc(Cl)cc1/C2=C/c1ccc(Cl)cc1 (stereo not given) | inactive |
| COc1ccccc1OC(=O)Oc1ccccc1OC | inactive |
| COCCc1ccc(OCC2CO2)cc1 (stereo not given) | inactive |
| CCCOc1ccc(C(=O)OCCN(CC)CC)cc1N | inactive |
| O=C(O)C(=O)Nc1cccc(-c2nn[nH]n2)c1 | inactive |
| NCCNC(=O)c1ccc(Cl)cn1 | inactive |
| CCCCC1C(=O)N(c2ccccc2)N(c2ccc(O)cc2)C1=O (stereo not given) | inactive |
| Cc1c(C)n(Cc2ccccc2)c2ccc(C(=O)OCCN(C)C)cc12 | inactive |

Source: PubChem BioAssay (NCATS)
